# The campaign covered roughly 48,000 compounds. About 13,000 (27%) showed an effect of 50% or more. Some of the results follow.
# System: Wolbachia pipientis
# Experiment: Anti-Wolbachia Cell-Based Screen
# Type: functional
# Set-up: scale not given: in the data most compounds retested in dose-response had high values
# Details: 5 µM
row,SMILES,Percent Effect [%]
1,CN(C)CCNC(=O)c1cc(-c2cnc(N(C)C)nc2)cn1CC1CC1,102.4
2,CN(Cc1ccco1)C(=O)CN1CCCCC1Cn1cncn1 (configuration not stated),-0.1414
3,COc1cc(CNCc2c(C)nn(C)c2N(C)C)ccc1C,5.351
4,Cn1ccc(C(=O)N2CCCCC23CC(=O)N(Cc2ccccc2)C3)n1 (configuration not stated),-1.004
5,CC(=O)c1cccc(NC(=O)C2CN(S(=O)(=O)C3CC3)C2)c1,8.617
6,CC1(C)CNC(=O)c2nc(CCN3CCC(C(N)=O)CC3)[nH]c2C1,-47.56
7,Cc1cc(C)cc(CN2C[C@@H]3OCCN(CC(=O)N(C)C)[C@@H]3C2)c1.O=C(O)C(F)(F)F,122.5
8,Cc1cnc(C(=O)N2CCNCC2C(=O)NCc2ccncc2)cn1 (configuration not stated),-22.4
9,Cc1ncc2c(n1)CN(Cc1nc(-c3cccs3)no1)CC2,104.1
10,Cc1ccc(N2CCCC(NC(=O)CCc3ccccn3)C2=O)cc1 (configuration not stated),-0.6334
11,O=C(Cn1cncn1)NCC1CCN(Cc2ccccc2Cl)CC1,-9.372
12,Cc1nc2ccnn2c(C)c1CCC(=O)N1CCN(C2CC2)CC1,0.559
13,Cn1cnc2c1C(COCc1ccccc1)N(Cc1ccncc1)CC2.O=C(O)C(F)(F)F.O=C(O)C(F)(F)F.O=C(O)C(F)(F)F (configuration not stated),-5.71
14,COC(=O)NC1(C(=O)NCc2ccc(-c3ccn[nH]3)cc2)CCCC1,-10.61
15,CCc1ccc(C(C)NC(=O)CCc2nc(-c3nnc[nH]3)no2)cc1 (configuration not stated),0.9549
16,c1ccc(-c2cnc(CNC3CCc4ncnn4C3)o2)cc1 (configuration not stated),7.622
17,Cc1cc(=O)[nH]c(NCCNC(=O)c2ccccc2N2CCCC2)n1,13.63
18,Nc1cc(C(=O)NCC2CCN(Cc3ccncc3F)C2)ccn1 (configuration not stated),-104.6
19,C=C(C)COc1cccc(C(=O)N2CCC3(CCOCC3)CC2)c1,0.8095
20,CNC1CCN(C2CCN(c3ccc(-c4ccco4)cc3)CC2)CC1,-8.193
21,Cc1cc(C(=O)N2C[C@@H]3COC[C@]3(COCc3cccnc3)C2)no1,-1.047
22,CCc1nc2n(n1)CC(NCC(=O)Nc1nccs1)CC2 (configuration not stated),-6.343
23,COc1ccccc1CNC(C)c1ccc2[nH]c(=O)[nH]c2c1 (configuration not stated),98.3
24,Cc1nc2c(c(N3CCCC(OCc4ccccn4)C3)n1)CCNCC2 (configuration not stated),98.85
25,CCc1cc(C(=O)N2CCCC(Cc3ccc(NC)nn3)C2)on1 (configuration not stated),109.6
26,Cc1nc(=O)c2ccccc2n1C1=CCN(CC(=O)NC(C)C)CC1,121.8

row,SMILES,Percent Effect [%]
1,Cc1ncc2c(n1)C1(CCN(C(=O)C(C)C)CC1)OCC2.Cl,141.2
2,CCC1CN(c2cnn(C)c(=O)c2Br)CCO1 (configuration not stated),20.16
3,Cc1cscc1C(=O)NC1CC(=O)N(C(C)C)C1=O (configuration not stated),-19.94
4,O=c1ccc(-n2ccnc2)nn1CCNS(=O)(=O)c1ccc(Cl)s1,9.208
5,O=C(NCc1ccccc1)N1C[C@H]2C[C@H](C(=O)N3CCCC3)[C@@H](C1)O2,8.283
6,CN(C)[C@@H]1CCN(c2ncc(F)cn2)[C@H]1Cc1cccnc1.O=C(O)C(F)(F)F.O=C(O)C(F)(F)F,-4.235
7,CC(C)CN1CCc2[nH]cnc2C12CCN(C(=O)c1cc[nH]n1)CC2,-17.95
8,COc1ccc(C(=O)N(CCO)Cc2ccccc2)c(OC)n1,150.7
9,O=C(CCN1CCc2cncnc2C1)N1CCc2sccc2C1,-13.17
10,O=c1n(Cc2ncccn2)nc(C2CCNCC2)n1-c1ccccc1,0.768
11,COCC(=O)N1CCC2(CC1)CC(OC)c1ccc(F)cc12 (configuration not stated),-1.265
12,CCN(Cc1cnn(C)c1)S(=O)(=O)c1ccc(NC(=O)C(C)(C)C)cc1,-17.75
13,COc1ccc(Nc2ncccc2C#N)cc1N1CCCC1=O,9.755
14,CN(C)C(=O)CNC(=O)c1ccc2ccc(N(C)CC3CC3)n2c1,99.28
15,O=C(C1CCOC1)N1CCN(CCn2cccn2)c2ncccc2C1.O=C(O)C(F)(F)F (configuration not stated),122
16,CN(C)C(=O)CN1CC[C@H]2CN(S(C)(=O)=O)C[C@@H]2C1=O.O=C(O)C(F)(F)F,-14.63
17,CCCN1C[C@H]2CC[C@@H]1CN(Cc1cccc(O)c1)C2,9.983
18,Cc1ccsc1CN(C)c1nc2c(cnn2C(C)(C)C)c(=O)[nH]1,-15.84
19,Cc1cc(N(C)Cc2noc(C)n2)n2nc(C)c(C)c2n1,14.08
20,Cc1ccc2c(n1)N(CC1CC1)CCN(Cc1cnn(C)c1)C2,122.1
21,COc1cccc(-n2ccc3nc(N4CCCC4)ncc3c2=O)c1,-5.391
22,CSCCC(O)C(=O)N1CCC(OCc2cccnc2)CC1 (configuration not stated),-3.942
23,Cc1ccc(NC(=O)c2ccc(=O)n(CC(=O)NC3CCCC3)n2)cc1,106.4
24,CN1CCn2c(-c3cnn(C)c3)cnc2C12CCN(CC1CC1)CC2.O=C(O)C(F)(F)F.O=C(O)C(F)(F)F.O=C(O)C(F)(F)F,-10.48
25,Cc1cc(C)n(-c2ccc(C(C)NS(N)(=O)=O)cc2)n1 (configuration not stated),-26.74
26,Cc1nn(C)cc1-c1ccnc(N(C)Cc2ccoc2)n1,-63.97

row,SMILES,Percent Effect [%]
1,CCN(CC)[C@H]1C[C@@H](Cc2cc(CO)on2)C1(C)C,-1.281
2,COCCCn1cnnc1C(C)NC(=O)c1[nH]c2ccc(C)cc2c1C (configuration not stated),21.75
3,Cn1cc(CNC2CCCN(Cc3noc(C4CC4)n3)C2)cn1 (configuration not stated),-8.767
4,CSCC[C@@H](CO)n1ccnc1-c1ccc(C)o1,-18.99
5,CCOc1ccc(NC(=O)c2ccc(C#N)cc2C)cc1CO,-12.77
6,O=C(O)CCc1cc2n(n1)CCCN(C(=O)c1ccc(Cl)s1)C2,-14.6
7,CC1c2ncc(Cn3cccn3)n2CCN1S(=O)(=O)C1CC1 (configuration not stated),92.87
8,CCCN1CCC(Cc2noc(-c3cccnc3OC)n2)CC1,111
9,COCCC(=O)N1CC2(CCN(Cc3ccccc3Cl)CC2)C1.O=C(O)C(F)(F)F,7.796
10,c1cc(C2CCCN2Cc2nnnn2C2CC2)cs1 (configuration not stated),-19.47
11,CCN1CCN(C(=O)C(C)N2CCc3cncnc3C2)CC1 (configuration not stated),4.565
12,Cc1cccc(C(C(=O)N2CC(c3ccccn3)C2)N(C)C)c1 (configuration not stated),-0.3127
13,Cc1nn(C)c2c(N(C)Cc3cccs3)nc(C3CC3)nc12,84.71
14,CN(CCOc1cccc(Cl)c1)Cc1nnc(C(C)(C)C)o1,-19.16
15,O=C(c1ccccc1F)N1CCN(c2ccc(-n3cccn3)nn2)CC1,5.073
16,CN1CCN(C)C(c2nnc3ccc(C(=O)N4CCOCC4)cn23)C1.O=C(O)C(F)(F)F.O=C(O)C(F)(F)F (configuration not stated),7.547
17,C[C@@H]1CN(C(=O)c2c[nH]c(=O)c(Cl)c2)CC[C@@]1(O)C1CCOCC1,3.711
18,CN(C)CCNc1cc(-c2ncccc2O)c2cc[nH]c2n1,15.75
19,CCOc1ccccc1C1=CCN(C(=O)C2CCN(C)C(=O)C2)CC1 (configuration not stated),103.5
20,Cn1cccc1CNCC1CCCn2cc(C(C)(C)C)nc21 (configuration not stated),4.297
21,CC(=O)NCC(=O)N1CCC2(COCc3c(C)nc(N(C)C)nc32)C1 (configuration not stated),108.4
22,O=C(Nc1cc(F)ccc1OCC1CCCO1)N1CCSCC1 (configuration not stated),95.33
23,Cc1cccc2c1cnn2CCCNC(=O)C(C)C,-3.766
24,CN1CC2(CCN(C(=O)Cn3ncc4ccccc4c3=O)CC2)OC1=O,95.4
25,C=C(C)COc1ccccc1CN1CCCC(C(=O)NCCCO)C1 (configuration not stated),100.8
26,Cc1nccn1C1CCCN(C(=O)c2ccc3cc[nH]c3c2)C1 (configuration not stated),104

row,SMILES,Percent Effect [%]
1,Cc1nn(C)cc1-c1ccnc(NCCN)n1,0.4357
2,Cc1csc(CN(C)C2CCN(c3sccc3C#N)C2=O)n1 (configuration not stated),9.47
3,Cc1ccc(-n2nc(C)c3c2NC(=O)CC3c2cnc(N)s2)cc1 (configuration not stated),19.39
4,Cc1ccc2cc(C(=O)NCCN3CCS(=O)(=O)CC3)c(C)nc2c1,-6.636
5,Cc1ccc(-c2nc(CNC(C)CCO)[nH]c2-c2ccccn2)cc1 (configuration not stated),0.0278
6,O=C(O)C(F)(F)F.O=C(O)C(F)(F)F.c1ccc(NCc2cn3c(n2)CN(Cc2cccs2)CC3)nc1,4.417
7,CC(=O)N1CCC(n2nccc2-c2cnc(N(C)CCO)nc2)CC1,107.1
8,O=C(N[C@@H]1CN(CC2CC2)[C@@H]2CCCO[C@@H]21)c1cscn1.O=C(O)C(F)(F)F,102.8
9,CN(C)c1cccc(C2CCCN2c2nc3c(cnn3C)c(=O)[nH]2)c1 (configuration not stated),1.208
10,CC(C)Oc1ncccc1CNC(=O)c1ccco1,7.44
11,O=C(C1CCCOC1)N(CC(F)F)c1cccc(Cl)c1 (configuration not stated),-10.1
12,CN(CC(=O)N1CCCCC1c1nc(C(C)(C)C)cs1)C1CC1 (configuration not stated),131.5
13,COc1cccc(CN2CC[C@H](c3nnc(C)o3)C2)c1,12.81
14,Cn1cc(C2CCCN2C(=O)c2ccc(Br)o2)cn1 (configuration not stated),-1.087
15,COc1ccccc1CN1C(=O)O[C@@H]2CN(c3nccs3)C[C@@H]21,-9.448
16,CCCN1C[C@H]2CC[C@@H]1CN(Cc1ccc(Cn3cccn3)cc1)C2,-13.63
17,CCN(CC)C(=O)CNS(=O)(=O)c1cc(Br)ccc1F,7.808
18,CCC(=O)N1CCCC(C(=O)N2CCN(c3cnn(C)c(=O)c3)CC2)C1 (configuration not stated),6.032
19,CCCc1cc(N2CCC(NCCc3ccc(O)cc3)CC2)nc(C)n1,19.96
20,COCCOCCCC(=O)N1CCC(Cc2ccccc2OC)CC1,-18.09
21,Nc1cc2c(nn1)CCN(C(=O)c1cccc3c1OCCO3)C2,2.04
22,CCn1cc(CN2CC3CCCN3C[C@H]2C)c(C)n1 (some centres not stated),-10.13
23,Cc1cc(C)n(Cc2ccc(-c3noc(C(=O)NCCO)n3)cc2)n1,112.8
24,Cc1ccc2c(c1)CN(C(=O)C1CCCCC1)C(CN(C)C)CO2.Cl (configuration not stated),-7.003

# Source: ChEMBL document CHEMBL3988442, “University of Dundee, Small-Polar-MMV Screening Library” (2021)
